# A number with no mark means an inactive call. Calls follow the shape of the dose curve; as a rule, active = well fitted cell-killing curve with a large enough effect in the repeat runs; inconclusive = weak or mixed curves, or effect the other way; inactive = flat fitted curve, though single readings scatter.
# Test: qHTS assay to identify small molecule HDAC inhibitors - cell viability counter screen (AID 1259365); also: nearly all actives have a fitted effect of over 50% in size
# Details: HCT-116 viability, CellTiter-Glo ATP luminescence, 2 h; series mostly up to 92.4 µM; activity change, negative = cytotoxicity: at the top concentration
# Excerpt: U.S. Tox21 Program National Center for Advancing Translational Sciences [NCATS] NIH Chemical Genomics Center [NCGC] U.S. Environmental Protection Agency [EPA] National Institutes of Environmental Health Sciences [NIEHS] National Toxicology Program [NTP] U.S. Food and Drug Administration [FDA] Tox21 Assay Overview: Histone deacetylases (HDACs) are a group of epigenetic enzymes that regulate gene expression by histone deacetylation. HDACs are capable of introducing epigenetic modifications and such aberrations contribute to the onset and progression of several human diseases, thus making HDACs a popular therapeutic target. For identifying endogenous class I/II HDAC inhibitors a homogenous, luminogenic HDAC I/II cell based assay was used to measure the relative activity of class I and II HDACs from cells. Wild type HCT-116 cells were used to screen Tox21 compound libraries for identifying class I/II HDAC inhibitors.
# Tox21 Assay Protocol Summary: HCT-116 cells were dispensed at 1,500 per well in 5uL of culture medium into white solid bottom 1536-well plates (Greiner Bio-One, Monroe, NC) using a Multidrop Combi (Thermo Scientific, Waltham, MA) dispenser. The assay plates were incubated at 37 C and 5% CO2 for an overnight, and then 23nL of compounds dissolved in DMSO and positive control were transferred using a Pintool station (Wako, San Diego, CA). The assay plates were incubated at 37C and 5% CO2 for 2hr. After compound treatment, 4uL of CellTiter-Glo reagent (Promega Corporation, Madison, WI) was added to each well of the assay plates using Flying Reagent Dispenser (FRD, Aurora Discovery, San Diego, CA) and incubated the assay plates at room temperature for 30min. The luminescence signal was quantified using a ViewLux plate reader (Perkin Elmer, Shelton, CT).
# % is scaled to controls: 0 for no effect and ±100 for the full control effect.
row,SMILES,"activity change, negative = cytotoxicity"
1,CCCCCCCCCCC(=O)O,-0.146%
2,CN1CCCC(n2nc(Cc3ccc(Cl)cc3)c3ccccc3c2=O)CC1 (stereo not given),-0.141% [at 42.5 µM]
3,O=C(Nc1cccc2c(=O)cc(-c3nn[nH]n3)oc12)c1ccc(OCCCCc2ccccc2)cc1,4.75% [at 42.5 µM]
4,CCOC(=O)C1=C(C)NC(C)=C(C(=O)OC)C1c1cccc(Cl)c1Cl (stereo not given),1.89% [at 42.5 µM]
5,C=C(C)CCCC(C)CCO (stereo not given),-0.132%
6,CC(O)c1ccccc1 (stereo not given),5.91%
7,Nc1nc2ccc([N+](=O)[O-])cc2s1,9.33%
8,O=C=Nc1ccc(Cl)c(Cl)c1,5.22%
9,O=c1c(O)c(-c2ccc(O)cc2)oc2cc(O)cc(O)c12,18.6% [at 42.5 µM]
10,O=C(CCCN1CC=C(n2c(=O)[nH]c3ccccc32)CC1)c1ccc(F)cc1,-5.76% [at 42.5 µM]
11,CCn1cc(C(=O)O)c(=O)c2cc(F)c(N3CCNCC3)cc21,-0.414% [at 42.5 µM]
12,COc1ccccc1Oc1c(NS(=O)(=O)c2ccc(C(C)(C)C)cc2)nc(-c2ncccn2)nc1OCCO,4.39% [at 42.5 µM]
13,Nc1ncnc2c1ncn2[C@H]1CC[C@@H](CO)O1,14.2%
14,CCC(OCCCOC)OC(C)=O (stereo not given),-1.36%
15,CC1(C)O[C@@H]2C[C@H]3[C@@H]4C[C@H](F)C5=CC(=O)C=C[C@]5(C)[C@H]4[C@@H](O)C[C@]3(C)[C@]2(C(=O)CO)O1,2.52% [at 42.5 µM]
16,O=C1Cc2cc(Cl)ccc2N1,5.56% [at 42.5 µM]
17,CC(C)(C)CC(=O)OCC(=O)[C@@]1(O)CC[C@H]2[C@@H]3CCC4=CC(=O)C=C[C@]4(C)[C@H]3[C@@H](O)C[C@@]21C,1.28% [at 42.5 µM]
18,CNC(=O)c1cnn(-c2nc(N)c3ncn([C@@H]4O[C@H](CO)[C@@H](O)[C@H]4O)c3n2)c1,1.11% [at 42.5 µM]
19,CCOC(=O)c1ccc(C#Cc2ccc3c(c2)C(C)(C)CCS3)nc1,0.842% [at 42.5 µM]
20,C=Cc1ccc(S(=O)(=O)O)cc1,-0.184%

row,SMILES,"activity change, negative = cytotoxicity"
1,CC(C)(O)c1ccc(CNC(=O)c2cccnc2Oc2ccc3nonc3c2)cc1,0.466%
2,Brc1cc(Br)c(Oc2cc(Br)c(Br)cc2Br)cc1Br,-6.15% [at 42.5 µM]
3,CCCCN(CCCC)C(C(N)=O)c1ccc(OC)cc1 (stereo not given),-4.27% [at 42.5 µM]
4,Nc1cccc2c1CN(C1CCC(=O)NC1=O)C2=O (stereo not given),-2.59% [at 42.5 µM]
5,Cc1c(C)c2c(c(C)c1OC(=O)CCC(=O)OCCO)CC[C@@](C)(CCC[C@H](C)CCC[C@H](C)CCCC(C)C)O2,3.78% [at 42.5 µM]
6,C1COC1,-0.0138%
7,C=C1CCC2CC1C2(C)C (stereo not given),-2.52%
8,CC(C)C(O)(c1ccc(OC(F)(F)F)cc1)c1cncnc1 (stereo not given),0.178%
9,CCCCCCCC/C=C\CCCCCCCCCCCC(=O)O,2.35%
10,CCOC(=O)c1ccc(OCCN2C[C@H](O)[C@@H](O)[C@H](O)[C@H]2CO)cc1,-0.946% [at 42.5 µM]
11,C=COCC(C)C,5.08%
12,C[C@@H](CN(C)C)CN1c2ccccc2Sc2ccccc21,-2.09% [at 42.5 µM]
13,CCCCCCC(C)(C)C(=O)O,-0.401%
14,O=[N+]([O-])c1cc(C2CCCCC2)c(O)c([N+](=O)[O-])c1,-1.41%
15,CC(C)COCC(CN(Cc1ccccc1)c1ccccc1)N1CCCC1 (stereo not given),-15.6% [at 42.5 µM]
16,O=c1[nH]c2ccc(Cl)cc2o1,2.69%
17,COC(=O)CS,0.582%
18,Oc1cccc(O)c1O,-0.744%
19,CO/N=C(/C(=O)N[C@@H]1C(=O)N2C(C(=O)O)=C(COC(N)=O)CS[C@H]12)c1ccco1,-0.991%
20,CCCCCCCCCI,0.127%

# Source: PubChem BioAssay (Tox21)
